The values below come from PubChem BioAssay (NCATS).

Assay [1] addresses Lysosomal acid glucosylceramidase (Homo sapiens) (UniProt P04062). Put plainly: Glucocerebrosidase-p2 (AID 348; in the data active = potency below about 10 µM; note: potency is the fitted concentration of half-maximal effect). The note with it: purified GBA, blue fluorogenic substrate, 40 min. In outline:
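Normal human glucocerebrosidase (0.2 nM) with blue fluorogenic substrate (80 uM final) in citrate/phosphate pH 5.9 with 10mM sodium taurocholate, 0.01% tween-20; 40 min RT, NaOH/glycine stop; fluorescence Ex 365/Em 440; AC50 from a titration from 0.6 nM upwards.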

Assay [2] is described as follows: AP1 Signaling Pathway (AID 357). Note: % is set by controls: 0 for no effect and ±100 for the full control effect. The note with it: ME-180 AP-1-bla reporter, EGF-induced, beta-lactamase ratio, 5 h; at 7.69 µM (top of the series) unless noted. The procedure, abridged:
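ME-180 cells with beta-lactamase reporter under AP-1 response element, stimulated with EC50 EGF; compounds tested in titration series, 5 h at 37 °C. CCF4 substrate added 2.5 h at room temperature; 460/530 nm emission ratio gave %activity and AC50.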

Assay [3] addresses Cytochrome P450 1A2 (Homo sapiens) (UniProt P05177). Put plainly: p450-cyp1a2 (AID 410; calls by dose curve; note: potency is the fitted concentration of half-maximal effect;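 for activity change, negative = inhibition: -100% = full effect of reference inhibitor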). The note with it: recombinant CYP1A2, luciferin-ME demethylation, luminescence; series mostly up to 57 µM. In outline:
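O-Demethylation of luciferin 6' methyl ether by human CYP1A2 is monitored as luciferase luminescence. Substrate sits at Km (100uM); enzyme is 20nM. Values are scaled to 57 uM furafylline as maximal inhibition.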

A short description of assay [4]: Stat Signaling Pathway (AID 446).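 Note: ME-180 cervical cancer cells given 40 pM IL-6 alongside compound; SIE-controlled beta-lactamase reporter measured as 460/530 nm FRET emission ratio; % is set by controls: 0 for no effect and ±100 for the full control effect.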 The note with it: ME-180 SIE beta-lactamase reporter, IL-6 stimulated, 5 h; at 7.69 µM (top of the series) unless noted. The procedure, abridged:
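Normalization used AC90 stimulation (300 pM IL-6) and AC90 inhibition (125 nM pan-JAK inhibitor at 40 pM IL-6). The underlying signal is SIE-driven beta-lactamase in ME-180 cells after 5 h IL-6 exposure with compound.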

For assay [5], the target named is Glucocorticoid receptor (Homo sapiens) (UniProt P04150). Put plainly: GR-GFP Redistribution (AID 450;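 active = compounds whose dose series gives a full or clear partial fitted curve of increased nuclear translocation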; note: potency is the fitted concentration of half-maximal effect). The note with it: U2OS GR-GFP nuclear translocation, laser cytometry, 2 h.
Sequence of Glucocorticoid receptor (Homo sapiens) (P04150 whole entry, looked up, the tested form may be a part): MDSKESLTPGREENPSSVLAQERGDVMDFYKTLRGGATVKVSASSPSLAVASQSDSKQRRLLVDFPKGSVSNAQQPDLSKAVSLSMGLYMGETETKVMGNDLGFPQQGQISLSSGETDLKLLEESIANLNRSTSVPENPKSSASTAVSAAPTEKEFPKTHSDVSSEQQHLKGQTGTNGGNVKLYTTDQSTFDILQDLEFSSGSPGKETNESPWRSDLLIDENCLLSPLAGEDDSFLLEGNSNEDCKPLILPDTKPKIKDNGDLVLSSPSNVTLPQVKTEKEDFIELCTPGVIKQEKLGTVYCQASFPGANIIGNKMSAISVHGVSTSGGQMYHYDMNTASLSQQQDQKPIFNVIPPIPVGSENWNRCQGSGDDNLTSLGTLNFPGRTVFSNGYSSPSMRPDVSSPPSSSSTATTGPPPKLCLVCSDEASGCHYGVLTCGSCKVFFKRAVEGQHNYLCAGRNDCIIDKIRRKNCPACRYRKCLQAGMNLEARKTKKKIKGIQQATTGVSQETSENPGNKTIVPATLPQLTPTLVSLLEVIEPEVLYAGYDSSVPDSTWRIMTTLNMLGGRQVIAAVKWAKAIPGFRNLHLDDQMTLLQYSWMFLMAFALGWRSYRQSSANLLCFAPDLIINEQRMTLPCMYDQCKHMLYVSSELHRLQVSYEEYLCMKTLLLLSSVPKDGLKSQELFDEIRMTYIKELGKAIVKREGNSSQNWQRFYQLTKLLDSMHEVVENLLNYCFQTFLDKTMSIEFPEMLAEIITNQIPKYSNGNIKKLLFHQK
For assay [6] the target is unchanged. Put plainly: GR-EFC Redistribution (AID 451; calls by dose curve; note: potency is the fitted concentration of half-maximal effect). To be noted: CHO-K1 GR-EFC translocation, beta-gal luminescence, 2 h. The procedure, abridged: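 CHO-K1 cells stably expressing nuclear-localized β-gal enzyme acceptor and GR fused C-terminally to the enzyme donor fragment; ligand-driven nuclear translocation restores β-gal by complementation. Compounds titrated up to 46 uM final, 2 h at 37 °C; luminescence read.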

The target of assay [7] is Mitogen-activated protein kinase 10 (Mus musculus) (UniProt Q61831). Put plainly: JNK3 AlphaScreen Assay (AID 530).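 Note: kinase came from lysate of stimulated human HepG2 cells; signal reports phosphorylation of biotinylated GST-cJun 1-79 at Ser73 with 10 µM ATP; % is set by controls: 0 for no effect and ±100 for the full control effect.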 To be noted: JNK3 lysate, c-Jun phosphorylation; series mostly up to 57.1 µM. In outline:
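Phosphorylation of biotinylated GST-cJun(1-79) at Ser73 is measured by AlphaScreen proximity luminescence. Enzyme is JNK3 in HepG2 lysates activated with interleukin-1beta and tumor necrosis factor alpha; ATP is 10 uM final.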

Assay [8] concerns the target 3',5'-cyclic-AMP phosphodiesterase 4B (Homo sapiens) (UniProt Q07343). Put plainly: qHTS Assay for Inhibitors of PDE-IV (AID 607; active = well fitted activation curve with a large enough effect in the main read-out, with a control signal flat, not every such curve was filed as active; note: % of control where 0% means no effect). The note with it: HEK293 ACTOne CNG channel cells, membrane potential fluorescence; series mostly up to 22.9 µM. In outline:
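HEK293 ACTOne cells with CNG channel (1000/well), endogenous PDE4; membrane potential dye, compounds up to 22.9 uM final. Fluorescence Ex 535/Em 590; RO 20-1724 (100 uM final) as reference.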
For orientation: Quantitative high-throughput screening tests each substance at several concentrations.

For assay [9], the target named is Cytochrome P450 3A4 (Homo sapiens) (UniProt P08684). Put plainly: qHTS Assay for Activators of Cytochrome P450 3A4 (AID 885; active = well fitted curve in the direction sought with a large enough effect; an effect the other way counts as inactive or inconclusive; note: nearly all actives have a fitted effect of over 65% in size). To be noted: recombinant CYP3A4, Luciferin-PPXE luminescence, 60 min; series mostly up to 57.1 µM. In outline: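 Human CYP3A4 dealkylates Luciferin-PPXE to luciferin, which luciferase detection converts to light. Substrate was at its KM (25uM), buffer 200mM KPO4, reaction 60 min at RT.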
Sequence of Cytochrome P450 3A4 (Homo sapiens) (P08684 whole entry, looked up): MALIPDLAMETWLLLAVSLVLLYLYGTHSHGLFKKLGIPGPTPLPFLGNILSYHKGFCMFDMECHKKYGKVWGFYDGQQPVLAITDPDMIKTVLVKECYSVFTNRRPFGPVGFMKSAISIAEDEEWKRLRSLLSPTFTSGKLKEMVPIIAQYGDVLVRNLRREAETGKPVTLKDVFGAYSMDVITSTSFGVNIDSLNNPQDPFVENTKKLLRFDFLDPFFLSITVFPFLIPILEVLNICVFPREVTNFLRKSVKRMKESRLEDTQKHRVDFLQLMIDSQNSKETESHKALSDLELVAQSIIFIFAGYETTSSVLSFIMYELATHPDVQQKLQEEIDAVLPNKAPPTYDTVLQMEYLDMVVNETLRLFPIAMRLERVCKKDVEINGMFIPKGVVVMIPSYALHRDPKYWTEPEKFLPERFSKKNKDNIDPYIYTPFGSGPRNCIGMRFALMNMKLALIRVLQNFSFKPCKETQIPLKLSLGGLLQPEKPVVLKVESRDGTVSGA

Assay [10] can be described thus: Confirmation and Secondary Assay for Modulators of Hemoglobin Beta Chain Splicing at IVS2 654 locus (AID 910; active = well fitted curve in the direction sought with a large enough effect; an effect the other way counts as inactive or inconclusive;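 note: per-well total GFP intensity by laser scanning cytometry after 2-day treatment; % of control where 0% means no effect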). The note with it: HeLa EGFP-654 splicing reporter, GFP fluorescence, 48 h; series mostly up to 38.3 µM. In outline: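 HeLa cells stably carrying EGFP interrupted by mutant beta-globin IVS2-654 intron (CMV-driven) were treated with compound for 2 days at 37C; corrected splicing was scored as total peak GFP intensity per well (488 nm excitation, 500-520 nm emission).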

A short description of assay [11]: Confirmation and Secondary Assay for Modulators of Hemoglobin Beta Chain Splicing at IVS2 705 locus (AID 930; active = well fitted curve in the direction sought with a large enough effect; an effect the other way counts as inactive or inconclusive; note: % of control where 0% means no effect). To be noted: HeLa EGFP-705 splicing reporter, GFP fluorescence, 48 h; series mostly up to 38.3 µM. In outline: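 Fluorescence gain (488 nm laser, 500-520 nm PMT) reflects restored correct splicing of a mutant IVS2-705 intron inside EGFP in stably transfected HeLa cells after 2-day compound treatment.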

Assay [12] has as its target Ubiquitin carboxyl-terminal hydrolase 1 (Homo sapiens) (UniProt O94782). Put plainly: Inhibitors of USP1/UAF1: Pilot qHTS (AID 504865; active = well fitted curve in the direction sought with a large enough effect; an effect the other way counts as inactive or inconclusive;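 note: rhodamine fluorescence freed from ubiquitin-rhodamine substrate followed over time; top concentration of the series differs between compounds; % is set by controls: 0 for no effect and ±100 for the full control effect; nearly all actives have a fitted effect of over 35% in size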). To be noted: purified USP1/UAF1, Ub-rhodamine cleavage fluorescence; series mostly up to 54.9 µM. The procedure, abridged:
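1nM USP1/UAF1 + cpd, 15 min RT; start w/ Ub-Rho 150nM final; kinetic FL 480/540 nm, 6 reads q60 s. Buffer 50mM HEPES pH 7.8, 0.5mM EDTA, 1mM TCEP, 0.01% Tween-20, 0.1 mg/ml BSA.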

Assay [13] in a line: Primary qHTS for small molecule stabilizers of the endoplasmic reticulum resident proteome: Secreted ER Calcium Modulated Protein (SERCaMP) assay (AID 1508630; active = well fitted curve in the direction sought with a large enough effect; an effect the other way counts as inactive or inconclusive; note: % is set by controls: 0 for no effect and ±100 for the full control effect). The note with it: SH-SY5Y GLuc-SERCaMP (Gaussia luciferase released on ER calcium loss) secretion, thapsigargin, luminescence; series mostly up to 38.4 µM. The procedure, abridged: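 The SH-SY5Y reporter protocol was run at 3 concentrations up to 38.3 uM (primary) or 11 concentrations (follow-up): 16 h compound, 100 nM thapsigargin for 4 h, then extracellular luciferase luminescence.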

The nature of assay [14]: NFAT Signaling Pathway (AID 444). The note with it: Jurkat NFAT-bla M1, carbachol, beta-lactamase ratio, 5 h; at 7.69 µM (top of the series) unless noted. The procedure, abridged: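 Jurkat cells carrying an NFAT-driven β-lactamase reporter and co-transfected muscarinic M1 receptor were treated with compound plus carbachol (1 uM final, an EC50 level) for 5 h at 37 °C. CCF4 loading followed for 1 h at RT; 460/530 nm ratio gave %activity.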

Assay [15] concerns the target Cytochrome P450 2D6 (Homo sapiens) (UniProt P10635). Put plainly: qHTS Assay for Inhibitors and Substrates of Cytochrome P450 2D6 (AID 891; active = well fitted curve in the direction sought with a large enough effect; an effect the other way counts as inactive or inconclusive; note: potency is the fitted concentration of half-maximal effect; nearly all actives have a fitted effect of over 60% in size). To be noted: recombinant CYP2D6, luciferin-ME EGE luminescence; series mostly up to 57.1 µM. In outline:
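Luminescent read-out of luciferin formed by 5 nM human CYP2D6 demethylating 30 uM Luciferin-ME EGE (Km level) over 60 min at room temperature after NADPH regeneration addition. Data normalized to full inhibition by 1.43 uM quinidine.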

The nature of assay [16]: qHTS Assay for Identification of Small Molecule Agonists for Hypoxia Response Element Signaling Pathway (AID 914; active = well fitted activation curve with a large enough effect in the signal ratio, with a control signal flat, not every such curve was filed as active; the % refers to the signal ratio; note: potency is the fitted concentration of half-maximal effect; for activation: % of control where 0% means no effect). The note with it: ME-180 (cervical carcinoma) HRE-bla reporter, beta-lactamase ratio, CoCl2, 17 h; activation: stronger effect = higher value. The procedure, abridged:
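A beta-lactamase reporter under hypoxia response element control in ME-180 cells served as the system. Compound titrations plus EC50 CoCl2 ran 17 h at 37 degrees Celsius; AC50 values were fitted from %Activity.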

Assay [17] concerns the target Cytochrome P450 3A4 (Homo sapiens) (UniProt P08684). Put plainly: qHTS Assay for Inhibitors and Substrates of Cytochrome P450 3A4 (AID 884; active = well fitted curve in the direction sought with a large enough effect; an effect the other way counts as inactive or inconclusive; note: potency is the fitted concentration of half-maximal effect; nearly all actives have a fitted effect of over 50% in size). The note with it: recombinant CYP3A4, Luciferin-PPXE luminescence; series mostly up to 57.1 µM. The procedure, abridged: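 Luminescent readout of luciferin produced by CYP3A4 (20 nM) dealkylation of Luciferin-PPXE, 25 uM (its KM). NADPH-driven reaction ran 60 min at RT after 10 min compound preincubation; data scaled to 57 uM ketoconazole as 100% inhibition.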

Molecules are shown by their SMILES. Unmarked numbers belong to inactive results. Records with an inconclusive call do not appear. The source made the active and inactive calls. Unless noted, calls come from the whole dose curve; as a rule, active = well fitted curve in either direction with a large enough effect (not every such curve was filed as active); inconclusive = small, poorly fitted or top-dose-only effect, or another doubt; inactive = flat fitted curve, though single readings scatter.

Sequence of Lysosomal acid glucosylceramidase (Homo sapiens) (P04062 whole entry, looked up): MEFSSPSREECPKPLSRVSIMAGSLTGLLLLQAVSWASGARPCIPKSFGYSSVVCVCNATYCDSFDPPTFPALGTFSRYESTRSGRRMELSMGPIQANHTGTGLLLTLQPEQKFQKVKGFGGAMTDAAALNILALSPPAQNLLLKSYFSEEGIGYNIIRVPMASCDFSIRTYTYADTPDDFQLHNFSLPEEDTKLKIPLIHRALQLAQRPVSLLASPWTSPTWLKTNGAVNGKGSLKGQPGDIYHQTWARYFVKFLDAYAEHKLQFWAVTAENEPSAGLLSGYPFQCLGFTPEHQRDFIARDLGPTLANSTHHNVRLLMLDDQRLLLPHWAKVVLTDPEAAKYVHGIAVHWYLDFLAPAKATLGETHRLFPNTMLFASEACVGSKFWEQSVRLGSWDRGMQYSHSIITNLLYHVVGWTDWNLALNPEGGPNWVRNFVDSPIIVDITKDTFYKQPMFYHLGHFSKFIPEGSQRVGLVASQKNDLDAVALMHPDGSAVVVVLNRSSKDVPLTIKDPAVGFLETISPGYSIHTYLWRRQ
Sequence of Cytochrome P450 1A2 (Homo sapiens) (P05177 whole entry, looked up): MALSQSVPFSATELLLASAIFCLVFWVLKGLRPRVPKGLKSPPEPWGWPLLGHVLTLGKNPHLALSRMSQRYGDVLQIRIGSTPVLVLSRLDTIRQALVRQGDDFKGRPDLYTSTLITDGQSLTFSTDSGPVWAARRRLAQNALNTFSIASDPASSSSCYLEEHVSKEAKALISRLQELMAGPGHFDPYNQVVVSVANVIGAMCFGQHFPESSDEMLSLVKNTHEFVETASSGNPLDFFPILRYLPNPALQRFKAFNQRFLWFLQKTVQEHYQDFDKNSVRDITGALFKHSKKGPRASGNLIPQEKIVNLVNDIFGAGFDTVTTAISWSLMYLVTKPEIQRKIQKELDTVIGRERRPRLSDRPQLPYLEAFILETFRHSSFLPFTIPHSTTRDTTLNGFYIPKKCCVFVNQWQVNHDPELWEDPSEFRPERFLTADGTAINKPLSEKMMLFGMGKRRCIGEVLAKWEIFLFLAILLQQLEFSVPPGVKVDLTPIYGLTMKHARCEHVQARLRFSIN
Sequence of 3',5'-cyclic-AMP phosphodiesterase 4B (Homo sapiens) (Q07343 whole entry, looked up): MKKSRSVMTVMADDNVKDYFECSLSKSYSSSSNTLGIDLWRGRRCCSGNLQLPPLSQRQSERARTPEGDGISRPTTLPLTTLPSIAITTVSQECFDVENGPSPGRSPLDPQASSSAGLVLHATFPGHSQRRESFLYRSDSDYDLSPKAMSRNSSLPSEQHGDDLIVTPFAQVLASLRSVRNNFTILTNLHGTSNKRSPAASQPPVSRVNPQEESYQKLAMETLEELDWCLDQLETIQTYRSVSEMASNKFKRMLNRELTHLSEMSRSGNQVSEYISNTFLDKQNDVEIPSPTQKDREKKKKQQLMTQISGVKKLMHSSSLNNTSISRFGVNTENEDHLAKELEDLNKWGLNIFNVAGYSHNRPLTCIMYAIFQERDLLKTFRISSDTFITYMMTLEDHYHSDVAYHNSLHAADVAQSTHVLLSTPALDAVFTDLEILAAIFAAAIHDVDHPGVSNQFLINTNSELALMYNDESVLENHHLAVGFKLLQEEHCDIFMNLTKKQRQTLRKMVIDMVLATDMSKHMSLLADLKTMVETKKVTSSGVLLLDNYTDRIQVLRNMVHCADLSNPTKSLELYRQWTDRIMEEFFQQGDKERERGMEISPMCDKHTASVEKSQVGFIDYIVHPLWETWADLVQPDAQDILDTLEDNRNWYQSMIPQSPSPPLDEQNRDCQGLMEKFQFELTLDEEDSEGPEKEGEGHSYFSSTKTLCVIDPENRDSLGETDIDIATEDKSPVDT
Sequence of Ubiquitin carboxyl-terminal hydrolase 1 (Homo sapiens) (O94782 whole entry, looked up): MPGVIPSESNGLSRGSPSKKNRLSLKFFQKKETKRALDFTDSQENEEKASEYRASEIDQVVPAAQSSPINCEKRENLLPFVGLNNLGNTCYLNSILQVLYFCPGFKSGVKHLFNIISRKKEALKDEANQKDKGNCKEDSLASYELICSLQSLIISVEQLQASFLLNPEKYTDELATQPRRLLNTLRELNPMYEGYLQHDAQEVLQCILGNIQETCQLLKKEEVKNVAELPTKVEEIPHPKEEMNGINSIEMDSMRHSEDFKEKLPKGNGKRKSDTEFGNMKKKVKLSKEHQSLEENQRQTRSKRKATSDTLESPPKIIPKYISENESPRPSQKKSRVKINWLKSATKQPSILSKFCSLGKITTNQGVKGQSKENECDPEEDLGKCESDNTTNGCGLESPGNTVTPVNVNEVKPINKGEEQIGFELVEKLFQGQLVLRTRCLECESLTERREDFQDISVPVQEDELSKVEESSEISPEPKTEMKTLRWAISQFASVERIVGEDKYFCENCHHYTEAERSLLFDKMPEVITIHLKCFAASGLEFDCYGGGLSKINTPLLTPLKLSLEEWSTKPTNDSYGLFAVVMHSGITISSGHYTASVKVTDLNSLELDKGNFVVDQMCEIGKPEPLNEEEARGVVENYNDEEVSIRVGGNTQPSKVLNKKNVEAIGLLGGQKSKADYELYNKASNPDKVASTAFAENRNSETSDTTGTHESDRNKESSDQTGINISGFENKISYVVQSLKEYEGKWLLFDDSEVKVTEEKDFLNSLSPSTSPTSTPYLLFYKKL
Sequence of Cytochrome P450 2D6 (Homo sapiens) (P10635 whole entry, looked up): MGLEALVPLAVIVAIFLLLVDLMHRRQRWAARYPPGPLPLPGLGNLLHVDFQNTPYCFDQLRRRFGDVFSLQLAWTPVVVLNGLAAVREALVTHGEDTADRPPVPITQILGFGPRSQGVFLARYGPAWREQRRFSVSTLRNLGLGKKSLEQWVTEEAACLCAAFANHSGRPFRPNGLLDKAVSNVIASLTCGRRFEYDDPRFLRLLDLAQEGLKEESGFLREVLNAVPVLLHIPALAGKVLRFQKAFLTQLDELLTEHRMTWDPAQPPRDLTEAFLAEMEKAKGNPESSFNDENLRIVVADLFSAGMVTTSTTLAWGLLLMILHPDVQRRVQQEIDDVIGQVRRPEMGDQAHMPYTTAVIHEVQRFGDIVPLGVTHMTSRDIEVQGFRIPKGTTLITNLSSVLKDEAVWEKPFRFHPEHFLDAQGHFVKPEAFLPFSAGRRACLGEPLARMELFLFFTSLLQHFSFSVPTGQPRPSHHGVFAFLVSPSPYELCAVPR

In the case of `Clc1ccccc1-c1cc(NCc2cccnc2)ncn1`, the Potency in assay [1] is > 11.4 µM; in [3] it was 3.16 µM (active); in [5] it was > 46 µM; in [6], > 46 µM. In addition, the activity change, negative = inhibition in [2] is -5.3%. Moreover, the activity, negative = inhibition in assay [4] is 6.36%. The Potency entry in assay [7], in [8], in assay [9], in assay [10] and in assay [12] was “inactive” in each case. The result in [11] and in assay [13] was inactive.

As for `Cn1cccc1C(=O)N1CCC2(CC1)CCN(c1cccc(-c3ccccc3)c1)CC2`, the Potency is > 11.4 µM in assay [1], 20 µM (active) in [3] and > 46 µM in assay [6]. Besides, the activity change, negative = inhibition in assay [2] is -12.9%; in assay [14], 16.5%. Further, in assay [4], the activity, negative = inhibition is -8.63%. In assay [8], the Potency entry was “inactive”. For the same compound, in assay [13], the outcome was inactive.

For `O=C(Oc1ccccc1)N1CCC[C@@]2(CCN(c3ccccn3)C2)C1`, the Potency in [1] was > 11.4 µM; in [3] it was 7.94 µM (active); in assay [6], > 46 µM. The activity change, negative = inhibition in [2] is 7.28%; in assay [14] it was -24.6%. The activity, negative = inhibition in assay [4] is 9.87%. Also, the Potency entry in assay [7] and in [9] was “inactive” in each case. Besides, the result in assay [13] was inactive.

Turning to `CC(C)NC(=O)N1CCCC2(CCN(C(=O)c3ccco3)CC2)C1`, the Potency in assay [1] was > 11.4 µM; in assay [6], > 46 µM; in assay [15], 2.51 µM (active). In addition, the results for the activity change, negative = inhibition in [2] and in [14] were 4.82% and -9.54%, respectively. Further, the Potency entry in assay [3], in [7], in assay [8] and in [9] was “inactive” in each case. For the same compound, the activity, negative = inhibition in [4] is -11.2%. Moreover, in assay [13], the result was inactive.

Consider `COC(=O)N1CCC[C@@]2(CCN(c3ncccn3)C2)C1`, for which the Potency in assay [1] was > 11.4 µM; in assay [6] it was > 46 µM. The activity change, negative = inhibition in [2] was 2.3%; in [14], 11.8%. The Potency result in assay [3], in [7] and in assay [8] was “inactive” throughout. Further, the activity, negative = inhibition in assay [4] is 8.51%. The activation in assay [16] was 23.3%. The result in assay [13] was inactive.

For the compound `COCC(=O)N1CCC2(CCCN(c3cccc(-c4ccccc4)c3)C2)CC1`, the Potency in assay [1] is > 11.4 µM; in assay [3], 15.8 µM (active); in assay [6], > 46 µM. Further, the activity change, negative = inhibition in assay [2] is -22.8%; in assay [14] it was 17%. Moreover, in assay [4], the activity, negative = inhibition is -10.6%. Also, the Potency entry in [7] and in assay [9] was “inactive” each time. Also, in assay [13], the result was inactive.

For the compound `COc1ccc(Oc2ncc3nc(-c4cccs4)c(=O)n(-c4ccccc4)c3n2)cc1`, the Potency in assay [1] was > 11.4 µM; in [3], 3.16 µM (active); in [5] it was > 9.22 µM; in assay [6], > 46 µM; in [17], 2.51 µM (active); in assay [16], 2.51 µM (active). In addition, the results for the activity change, negative = inhibition in assay [2] and in assay [14] were 21.1% and 8.33%, respectively. Further, the Potency result in assay [7], in [8] and in assay [9] was “inactive” each time. The result in assay [13] was inactive.
